Laboratory results as given in ChEMBL document CHEMBL4888484, “Replenishing the malaria drug discovery pipeline: Screening and hit evaluation of the MMV Hit Generation Library 1 (HGL1) against asexual blood stage Plasmodium falciparum ,using a nano luciferase reporter read-out” (2022).
The campaign covered roughly 150,000 compounds. About 540 (0.36%) showed an effect of 50% or more. Only a selection was taken, and strong results are over-represented in it overall.

Tested on: Plasmodium falciparum
Experiment: Primary screen in NF54 nanoGlo assay, in single point, at 2uM, 72h; a lower Z score goes with more inhibition
Format: functional, Erythrocyte
Conditions: timepoint 72 hour

| Structure (SMILES) | % Inhibition [%] | Z score |
| --- | --- | --- |
| CC(CNC(=O)N(C)CCc1cccs1)N1CCOCC1C (stereo unspecified) | 5 | -0.94 |
| Cc1cc(C)c(S(=O)(=O)N2CC[C@H](n3cccn3)C2)s1 | -1 | 0.1 |
| O=C(NCCn1ccnc1)c1[nH]nc(C2CC2)c1Cl | -9 | 1.61 |
| CCS(=O)(=O)CCNC(=O)c1ccnc(C(C)C)n1 | -4 | 0.73 |
| Cc1cccc2c1OCC[C@H]2NC(=O)Cn1cnc2c1CCNC21CCOCC1 | -5 | 0.76 |
| COc1ccc(CCc2nc(NC(=O)C(C)C)n[nH]2)cc1OC | 13 | -1.63 |
| c1ccc(-c2cn3c(n2)c(-c2ccc4ccccc4n2)cc2ccccc23)cc1 | 76 | -4.16 |
| C[C@H](NC(=O)c1cncc(O)c1)c1nncn1C | -4 | 0.69 |
| Cc1nn(-c2nc3ccccc3[nH]2)c2c1[C@@H](c1ccc(Cl)c(Cl)c1)CC(=O)N2 | 14 | -1.74 |
| CCc1cc(-c2cccc(C(=O)N3C[C@@H]4CC[C@H](C3)C(=O)N4)c2)nc(C)n1 | -4 | 0.67 |
| O=C(N[C@@H]1CC[C@H]2CCOc3ccccc3C(=O)N3CCN(C4CCC(F)(F)CC4)C[C@H]3C(=O)NC[C@H]1O2)C1CCOCC1 | 29 | -3.41 |
| c1ccc2[nH]c(C3CCN(c4nn5cnnc5c5ccccc45)CC3)nc2c1 | -15 | 2.33 |
| CCc1cc(NC(=O)C2CN(C(=O)C3CCCCC3)C2)n(C)n1 | -13 | 2.45 |
| CN1CCC(N2CCC(CN(Cc3ccncc3)C3CCOCC3)CC2)CC1 | 0 | 0 |
| CC(C)c1nc(C(=O)Nc2[nH]c(=O)ncc2F)cs1 | 88 | -15.46 |
| CCCN(CCC)C(=O)c1cc(F)ccc1OC | -10 | 1.09 |
| COC(C(=O)N1C[C@H](C(=O)O)[C@@H](c2ccc(Br)cc2)C1)C1CC1 (stereo partly specified) | -1 | 0.13 |
| O=C(O)C1(NCc2cc(-c3ccc(Cl)cc3)no2)CCCC1 | 11 | -1.27 |
| O=C(N[C@@H](CN1CCCC1)c1ccccc1)N1CCC(c2ccn[nH]2)CC1 | 50 | -8.21 |
| CCOc1cc(C(c2c(C)n(C)n(-c3ccccc3)c2=O)c2c(C)n(C)n(-c3ccccc3)c2=O)ccc1OCc1ccccc1 | 75 | -5.78 |
| CC(C)(C)n1nc2nc(NCCN3CCCCC3)nc(-c3ccc(F)c(Cl)c3)c2c1N | 75 | -7.01 |

| Structure (SMILES) | % Inhibition [%] | Z score |
| --- | --- | --- |
| CC(C)CCn1nnnc1[C@]1(N(C)C)CCCN(C(=O)CN2CCOCC2)C1 | 2 | -0.27 |
| CON1CCC(C(=O)NC2c3ccccc3CCC2C)CC1 (stereo unspecified) | 0 | -0.03 |
| Cc1c2c(=O)n(-c3nc4ccccc4s3)n(Cc3ccc(F)cc3)c2cc(=O)n1CCCN1CCOCC1 | 32 | -3.58 |
| CCCc1nc2ncnn2c(O)c1NC(=O)Nc1ccccc1Br | 2 | -0.44 |
| Cc1cc(NC(=O)c2ccc3ccccc3c2)n(-c2nc3c(c(=O)[nH]2)CCC3)n1 | 2 | -0.26 |
| Cc1c(C)n(C[C@@H](O)Cn2ccnc2C)c2c(Cl)cccc12 | -5 | 0.7 |
| Cc1ncsc1C(=O)N1CCC2(CCCCC2)C1 | 37 | -5.42 |
| Cc1ccc(NC(=O)c2c(C)nc3sc(C(=O)NCc4ccccc4)c(N)c3c2-c2cccnc2)c(C)c1 | 21 | -3.35 |
| Cc1n[nH]c2c1CN(Cc1[nH]cc(C)c(=O)c1C)CC2 | -8 | 1 |
| CCn1nc(-n2cnnc2)c(NS(=O)(=O)c2ccc(C)cc2)c1C | -9 | 1.53 |
| COc1ccc(-c2cn3cc(-c4ccccc4)c4c3n2CCCC4)cc1 | -8 | 1.46 |
| CC(=O)c1ccccc1C(=O)NCCCc1ncc[nH]1 | -9 | 1.13 |
| Cc1n(CC(=O)c2ccccc2)c2ccccc2[n+]1CC(=O)c1ccccc1 | 59 | -12.26 |
| NC(=O)CC(=O)Nc1ncc(-c2ccccc2F)s1 | 4 | -0.56 |
| COc1ccc(-c2cc(N3CC[C@H](NC(=O)c4ccc(C)cc4)C3)[nH]n2)cc1 | -10 | 1.05 |
| Cc1ccc(C)c(C(=O)N[C@@H](C)c2nc(-c3cccnc3)cs2)c1 | 0 | -0.01 |
| COc1cccc(Cn2c(=O)c3sccc3n(CC(=O)Nc3ccc(N(C)C)cc3)c2=O)c1 | 37 | -1.71 |
| CCc1cccc(NC(=O)Cn2ccc3ccc(-c4nnc(C)o4)cc32)c1 | 78 | -9.29 |
| Cc1cccn(CC(=O)N2CCC(=O)[C@@H](C)C2)c1=O | 2 | -0.36 |
| CCC(=O)NC1=NN2C(=NC(c3ccc(Cl)cc3)=C[C@H]2c2ccc(F)cc2)N1 | 5 | -0.64 |
| Cc1cc(=O)n(CC(=O)N2CCCC[C@@H]2CCc2ccccc2)nc1C | -18 | 3.31 |

| Structure (SMILES) | % Inhibition [%] | Z score |
| --- | --- | --- |
| COc1cccc(-c2nsc(C(=O)NCc3cccs3)c2N)c1 | 18 | -2.8 |
| Cc1nn(-c2nc3ccccc3[nH]2)c(O)c1Cc1ccccc1 | 63 | -1.65 |
| Cc1nc(CNC[C@H](O)c2ccc(Cl)c(F)c2)cs1 | 10 | -1.19 |
| OCCOc1cncc(N2CCOC3(CCCCCC3)C2)n1 | 8 | -0.67 |
| CC(C)(Oc1cc2c(cc1-c1cncc(C3CC3)c1)CCO2)C(=O)O | -1 | 0.1 |
| CNC(=O)[C@@H]1C[C@@H](Nc2ccnc(OC)c2C#N)CN1Cc1ccccn1 | 2 | -0.32 |
| CCOc1cc(CNCCCn2ccnc2)ccc1OCc1ccccc1 | 46 | -2.57 |
| O=C(Nc1c(S(=O)(=O)c2ccccc2)c2nc3ccccc3nc2n1CCc1ccccc1)c1ccc(Cl)cc1 | 101 | -8.88 |
| Cc1nn(-c2ccccc2Cl)c(O)c1C(c1ccsc1)c1c(C)nn(-c2ccccc2Cl)c1O | 6 | -0.74 |
| CNC(=O)CCCN(C)c1ccnc2cc(Br)cnc12 | -9 | 1.06 |
| CCCNS(=O)(=O)c1ccc(C(=O)N2C[C@H]3CC[C@@H](C2)N(C)C3)cc1 | -7 | 1.2 |
| Cc1n[nH]c(C)c1CCCN(C)C(=O)c1cn2cccnc2n1 | 4 | -0.72 |
| Cc1cc(-c2cc(O)cc(CC[C@H]3CCCCN3)c2)ccn1 | 84 | -8.44 |
| CCC[N+]1(CC#C[C@@](O)(c2ccccc2)C2(C)CCCC2)CCCCC1 | 51 | -4.55 |
| O=C(Nc1ccc(-c2onc3c2CCCC3)cc1)c1c(Cl)cc(Cl)cc1Cl | -2 | 0.3 |
| COc1ccc(-c2nn3c(N4CCN(CC=Cc5ccccc5)CC4)cc(C)nc3c2C)cc1OC | 72 | -3.65 |
| c1ccc2c(-c3cc4c(c(O[C@H]5CCOC5)c3)OCCNC4)csc2c1 | -8 | 1.61 |
| Cn1cccc1CNc1nnc([C@@H]2CCCO2)o1 | -5 | 0.81 |
| c1ccc2c(N3CCCC3)nc(N3CCN(C4CCCCC4)CC3)nc2c1 | -5 | 0.7 |
| c1ccc(CN2CC[C@H](N3CCOCC3)C2)cc1 | 3 | -0.34 |
| O=C1N(CC2CCCCC2)CCC[C@@]1(O)CN1CCOCC1 | -7 | 1.35 |

| Structure (SMILES) | % Inhibition [%] | Z score |
| --- | --- | --- |
| COc1ccccc1CN1COc2cc3c(cc2C1)OCO3 | 56 | -4.75 |
| Fc1cccnc1N1CCOC2(CCC2)C1 | -15 | 1.72 |
| CCN1CCN(c2ccc(C(=O)Nc3cccc(-c4ccc5c(c4)CCO5)c3)cc2F)CC1 | 18 | -2.82 |
| O=C(O)c1cc(NS(=O)(=O)c2cc(F)ccc2F)ccc1N1CCCCCC1 | -4 | 0.67 |
| O=C(Cc1n[nH]c(=O)c2ccccc12)N[C@H]1CCCc2c1[nH]c1c(Cl)cccc21 | 3 | -0.39 |
| c1ccc([C@@H]2CN(C3CC3)CC3(CCN(Cc4ccccn4)CC3)C2)cc1 | -10 | 1.74 |
| CC(C)c1nc(C(=O)Nc2[nH]nc(C3CC3)c2C#N)cs1 | -25 | 3.79 |
| Cn1nc2c(c1C(=O)NCc1csc(N)n1)CCCC2 | 5 | -0.77 |
| CCNc1nc(C)cc(NCCNC(=O)c2cccc(Cl)c2)n1 | 23 | -3.44 |
| N#Cc1nc(C2CC2)oc1N1CCN(C(=O)CCc2ccco2)CC1 | -7 | 1.41 |
| CC(C)(C)OC(=O)N1CCN(c2nnc(NC(=O)c3c(F)cccc3F)[nH]2)CC1 | -14 | 1.7 |
| O=C(NCCN1C(=O)COC1=O)c1cccs1 | 12 | -2.12 |
| CCOc1ccc(CN2CCC[C@@](F)(C(=O)N3CCOCC3)C2)cc1OC | -11 | 0.93 |
| O=C(N[C@@H](Cn1nccn1)c1ccccc1)c1cc(Br)ccc1Cl | 57 | -6.89 |
| Cc1cc(NC(=O)c2cccc(-n3ccnn3)c2)nc(=O)[nH]1 | -14 | 2.12 |
| COc1ccc(-[n+]2c(-c3ccc(-c4ccccc4)cc3)cn3c2COCC3)cc1 | 58 | -11.93 |
| O=C(NCc1ccc(F)cc1)C1[C@@H]2C=C[C@@]3(CN(Cc4ccccc4Cl)C(=O)[C@H]13)O2 (stereo partly specified) | -9 | 1.29 |
| C[C@H]1CCN(Cc2ccncc2)CCN1Cc1ccccc1 | -16 | 3.16 |
| CCc1nnc(-c2[nH]c(C)c(S(=O)(=O)Nc3cccc(Cl)c3)c2C)o1 | -5 | 0.66 |
| CC(=O)N[C@H]1CCN(S(=O)(=O)c2sccc2Cl)C1 | 0 | -0.08 |
